CYP2C19 activ: activators of human cytochrome P450 2C19; recombinant CYP2C19, luciferin-H EGE luminescence; stronger effect = higher value; 0 = fully inhibited enzyme, 1 = untreated enzyme; activation factor at 5 µM; 96,000 tested, under 10 active; AID 1025;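 active = activation factor of at least 2 at 5 µM in the primary screen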;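 also: 0 = wells with 2.5 mM tranylcypromine and 1 = vehicle-only wells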
Target sequence (P33261 whole entry, looked up): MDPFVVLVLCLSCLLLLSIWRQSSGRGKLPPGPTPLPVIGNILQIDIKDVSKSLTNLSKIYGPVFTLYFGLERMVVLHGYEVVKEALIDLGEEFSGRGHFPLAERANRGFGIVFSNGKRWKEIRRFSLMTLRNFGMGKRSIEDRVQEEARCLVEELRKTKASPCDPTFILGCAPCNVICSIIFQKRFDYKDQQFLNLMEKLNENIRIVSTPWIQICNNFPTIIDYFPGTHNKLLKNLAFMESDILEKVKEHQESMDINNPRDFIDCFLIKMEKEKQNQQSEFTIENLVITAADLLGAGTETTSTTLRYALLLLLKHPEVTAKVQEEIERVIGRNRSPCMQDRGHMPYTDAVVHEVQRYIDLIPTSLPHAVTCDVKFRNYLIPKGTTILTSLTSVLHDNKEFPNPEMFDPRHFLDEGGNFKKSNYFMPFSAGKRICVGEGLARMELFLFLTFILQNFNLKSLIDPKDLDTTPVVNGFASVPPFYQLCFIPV
CYP2C9 act: increases human cytochrome P450 2C9 activity; recombinant CYP2C9, luciferin-H conversion, luminescence; stronger effect = higher value; factor 1 = untreated enzyme, 0 = blocked; activation factor at 5 µM; 1.4% of 96,000 active; AID 1024;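 active = activation factor of 2 or more for CYP2C9 at a 5 µM dose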;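 also: 0 = sulfaphenazole-blocked wells and 1 = vehicle-only wells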
CYP2C19 inhib: inhibitors of human CYP2C19. 21% of 96,000 active. AID 778. P33261. inhibition, % at 5 µM. CYP2C19 Supersomes, luciferin-H EGE luminescence, 30 min;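 active = CYP2C19 inhibition above a set limit at 5 µM in the primary screen, cut at about 50% in these data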;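 also: plate controls were negative control wells for no effect and 2.5 mM tranylcypromine positive control for full effect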
CYP2C9 inhib: inhibitors of human CYP2C9; CYP2C9 Supersomes, luciferin-H conversion, luminescence; inhibition, % at 5 µM; 20% of 96,000 active;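 active = blocking of liver enzyme CYP2C9 beyond about 50% at 5 µM, limit read from the data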
PLAP act: activates human placental alkaline phosphatase; AID 696; activation fold at 20 µM; P05187; purified PLAP enzyme, luminescent substrate read-out; stronger effect = higher value; 1.2% of 96,000 active; in the data active = activation fold above about 2
* = called active by the depositor. In the library only some 31% were active in any assay of this set; here they are far more common.

SMILES	CYP2C19 activ	CYP2C9 act	CYP2C19 inhib	CYP2C9 inhib	PLAP act
O=S(=O)(Nc1ccc2c(c1)OCO2)c1cccs1	0.1	0.3	90.7*	65.6*	1.1
O=C(COC(=O)Cc1cn2ccsc2n1)NCc1ccc2c(c1)OCO2	0.9	0.8	5.3	25.0	1.1
COc1ccc(NC(=O)CN2CCN(CC(=O)Nc3ccccc3Cl)CC2)c(OC)c1	0	0.3	97.7*	73.7*	1.2
O=C(O)c1ccc2c(c1)C(=O)N(CCC1=CCCCC1)C2=O	1	0.8	0.8	15.6	1.1
C=CCN1C(=O)CC(C(=O)NC)SC1=Nc1ccc(C(=O)OCC)cc1 (stereo not drawn)	0.9	0.7	11.1	25.2	1.5
NC(=O)c1ncc(C(F)(F)F)cc1Oc1cccc(F)c1	0.8	1	16.1	3.2	0.9
CCC(c1nnnn1C1CCCCC1)N(Cc1ccco1)Cc1cc2ccc(OC)cc2[nH]c1=O (stereo not drawn)	0	0.2	95.3*	83.9*	1
CN(Cc1cccs1)CC(O)COCc1ccco1 (stereo not drawn)	0.8	0.9	21.3	10.0	1.1
Cc1ccc(C)c2[nH]c(=O)c(C(c3nnnn3Cc3ccco3)N3CCc4ccccc4C3)cc12 (stereo not drawn)	0	0.2	95.3*	80.8*	1.6
Cc1cc(C(=O)CSc2nnc(-c3cccs3)n2Cc2ccccc2)c(C)n1C	0.6	0.6	42.3	43.3	1.3
CC(SC1CCCC1)C(=O)NC(C)(C#N)C(C)C (stereo not drawn)	0.8	0.9	16.4	5.8	1
O=C(NCc1cccs1)C(Cc1ccccc1)n1cccc1 (stereo not drawn)	0.4	0.4	63.8*	56.8*	1
CSc1nc2ccccc2c(=O)n1N	0.7	0.9	26.5	7.7	1
Cc1ccc2c(Cl)cc(Cl)c(OCC(=O)Nc3cc(C)on3)c2n1	0.5	1.9	50.1*	-89.2	0.9
Cc1cnc(NC(=O)c2ccc(-c3nc4ccccc4s3)o2)s1	0.2	0.4	75.4*	56.3*	1.7
O=C(Nc1ccccc1)OCCNC(=O)c1cccc(Cl)c1	0.1	0.1	92.9*	87.1*	0.7
CC(=NCCCn1ccnc1)C1=C(O)c2ccccc2C1=O	0.5	0.2	46.4	81.0*	1.1
COC(=O)c1coc(-c2ccc(OC)cc2)c1C(=O)OC	0.4	0.8	62.7*	19.4	1.1
c1ccc(-c2cc(-c3nn4c(-c5ccco5)nnc4s3)c3ccccc3n2)cc1	0.6	0.2	37.2	77.3*	1.5
CCOc1cc(CNc2ccc(O)cc2)ccc1OCc1ccc(Cl)cc1Cl	0.8	0.7	15.6	33.4	1.2
O=C(CSc1nnnn1-c1ccccc1)c1cc2ccccc2oc1=O	0.6	0.4	40.4	60.4*	1.1
CCOC(=O)CNC(=O)c1sc2nc(C)cc(C)c2c1N	1	1	-2.1	-4.8	0.9
O=C(Nc1ccc2nn(-c3ccccc3)nc2c1)c1ccc2c(c1)OCO2	1	0.7	0.1	28.0	1
COc1cc(C(=O)NCCOc2cccc(C)c2)c(Br)c(OC)c1OC	0.5	1.2	51.7*	-19.1	1
COc1ccc(OC)c(S(=O)(=O)N2CCCCCC2)c1	0.7	1.1	33.6	-11.6	1
SMILES	CYP2C19 activ	CYP2C9 act	CYP2C19 inhib	CYP2C9 inhib	PLAP act
Cc1ccc(OCC(=O)Nc2nnn(C)n2)c(C)c1	1	1.1	-0.2	-13.0	1
CC1(C(=O)N2CC3(CC(c4cccc([N+](=O)[O-])c4)=NO3)C[C@H]2C(=O)NCC(N)=O)CC1 (stereo partly drawn)	1	1.1	4.8	-15.0	1.2
COc1ccc(-c2onc(C)c2-c2ccccc2)c(O)c1	0	0.6	96.0*	40.6	0.9
COc1cccc(CNC(=O)c2ccccc2N)c1	0.2	0.9	78.2*	8.8	0.9
O=C(Nc1cc(C(F)(F)F)ccc1F)C1CCC1	0.8	1.3	19.1	-27.7	1
CCCCCCn1c(=O)c(-c2nc3ccccc3c(=O)[nH]2)c(O)c2ccccc21	1.1	1	-14.4	-4.8	1.2
CCCCOC(=O)CCc1nc2ccccc2[nH]1	0.5	1.1	50.3*	-6.3	0.9

Bioassay records deposited in PubChem by Sanford-Burnham Center for Chemical Genomics.
